Among the data in PubChem BioAssay AID1906 (The Scripps Research Institute Molecular Screening Center, 2009) are inhibition values, retold here.

Hit rate of the full screen: of about 300,000 compounds, about 1,500 (0.5%) were called active.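 The calls were made as follows: active = inhibition above the mean of all tested compounds plus 3 SD, set per screening campaign (cut at about 17% in these data); inactive = the rest.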 Many of the other results were omitted from the sample, so actives are more common in it than they were.

In this assay the test system is cathepsin L1 (Fasciola hepatica). The assay is described as follows: Fasciola hepatica cathepsin L1 inhibitors, primary screen, counter-screen for PFM18AAP inhibitor project, biochemical, QFRET, fluorogenic peptide substrate (AID 1906).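 Also: 0% = plate median of test compound wells and 100% = 1 µM Z-Phe-Ala-diazomethylketone.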 The following applies: recombinant F. hepatica cathepsin L1, Z-Leu-Arg-MCA fluorescence; at 5.96 µM; active compounds read high. On the technique in general: Counterscreens check selectivity or assay interference.
As to `C=CCn1c(=S)[nH]c2scc(-c3ccco3)c2c1=O`, the inhibition (in general, the relative decrease from the control value, in per cent) was -1.34% (inactive).

Take `O=C1C(Cl)=C(N2CCOCC2)C(=O)N1c1ccccc1`: the inhibition is 42.9% (active).

Regarding `CCN(CC(=O)Nc1ccc(NC(C)=O)cc1)C(=O)C1CC(=O)N(Cc2ccc(C)cc2)C1` (stereo not drawn), the inhibition was 6.92% (inactive).

Turning to `COC1=C(N2CCOCC2)C(=O)c2ccccc2C1=O`, the inhibition is 21.1% (active).

As for `O=C1c2ccccc2-c2ncnc3c(N4CCOCC4)cc(N4CCOCC4)c1c23`, the inhibition is 3.65% (inactive).

On to `O=C(Nc1cccnc1Oc1ncnc2cc(Cl)ccc12)c1ccc(F)cc1`, for which the inhibition was 19.2% (active).

In the case of `COc1ccccc1CCNC(=O)C(=O)NCCC1CCCCN1S(=O)(=O)c1cccs1` (stereo not drawn), the inhibition is 17.3% (active).

On to `CC(=O)c1ccc(NC(=O)Cn2c(=O)oc3ccccc32)cc1`, for which the inhibition is 5.59% (inactive).

Regarding `CCOC(=O)Nc1sc(C(=O)N(C)C)c(C)c1C(=O)OCC`, the inhibition was 3.33% (inactive).

Turning to `Cc1cc(C)cc(OCc2nnc(SCC(=O)Nc3ccccc3)o2)c1`, the inhibition is 2.58% (inactive).

Take `COc1ccc(C2=NS(=O)(=O)N(C)C(C(=O)NC(C)c3ccccc3)=C2)cc1` (stereo not drawn): the inhibition is 11.2% (inactive).

With `COc1cccc2sc(N(CCCN(C)C)C(=O)C(c3ccccc3)c3ccccc3)nc12`, the inhibition is 1.13% (inactive).

For the compound `O=C(NNc1ccccn1)c1ccc(Cl)nc1`, the inhibition was 1.75% (inactive).

For `Oc1oc(-c2ccccc2Br)nc1/C=N/c1ccccn1`, the inhibition is 53.9% (active).

On to `O=C(CCl)NNc1cccc(Cl)n1`, for which the inhibition is 87.5% (active).

In the case of `O=C1OC(NC(=O)c2ccccc2)C(N2CCOCC2)=C1Cl` (stereo not drawn), the inhibition is 5.28% (inactive).

Regarding `CCCCn1c(N)c(N(CC(C)C)C(=O)CSc2ccc([N+](=O)[O-])cc2)c(=O)[nH]c1=O`, the inhibition is 0.91% (inactive).

For `Cc1ccc(C(=O)N2CCN(C(=O)N3CCOCC3)CC2)cc1`, the inhibition is 1.67% (inactive).

Turning to `O=C(c1ccccc1)N1CCC(CC2CC(c3ccc(Cl)cc3)=NO2)(C(=O)NCC2CCCCC2)CC1` (stereo not drawn), the inhibition was -0.13% (inactive).

For the compound `Cc1ccc(NC(=S)Nc2ncccc2C)c(C)c1`, the inhibition is -0.91% (inactive).

For `CCc1noc(C)c1C(=O)NNC(=O)c1ccc(F)cc1`, the inhibition was 18.8% (active).

For the compound `CCOC(=O)/C(=C\c1ccc([N+](=O)[O-])cc1)C(=O)c1cc(C(C)=O)c(Nc2ccccc2)s1`, the inhibition was -2.81% (inactive).

Turning to `CCOc1cc(NC(=O)CCl)c(OCC)cc1NC(C)=O`, the inhibition is 83.7% (active).

Turning to `COCCCN(C(=S)Nc1c(C)cc(C)cc1C)C(C)c1ccncc1` (stereo not drawn), the inhibition was -2.52% (inactive).

`CC(=O)c1cc(C#N)c(SCC(=O)C(C)(C)C)nc1C`: the inhibition is 5.58% (inactive).

As to `Cc1cc(C)cc(NC(=O)COc2coc(CN3CCN(c4ccccc4)CC3)cc2=O)c1`, the inhibition is -0.61% (inactive).

In the case of `COc1cc(C2C(N3C(=O)c4ccccc4C3=O)C(=O)N2c2ccc(C)c(C)c2)cc(OC)c1OC` (stereo not drawn), the inhibition is 3.07% (inactive).

With `C/C(=N\NC(N)=S)c1ccncc1`, the inhibition is 3.21% (inactive).

`CC(C)(O)C(=O)NN(C(=O)c1ccccc1)c1cccc(Br)c1`: the inhibition was -2.56% (inactive).

In the case of `CCc1noc(C)c1C(=O)N1CCCC(N2CCN(c3ccc(F)cc3)CC2)C1` (stereo not drawn), the inhibition is -0.72% (inactive).

With `COc1cccc(OCc2nnc3n2N=C(c2ccccc2)C(CC(=O)O)S3)c1` (stereo not drawn), the inhibition was -0.13% (inactive).

Consider `O=C(O)CC1(CC(=O)Nc2cccc(C(F)(F)F)c2)CCCC1`, for which the inhibition was -5.07% (inactive).

With `O=c1[nH]c(SCc2cccc(F)c2)nc2ccccc12`, the inhibition was -0.09% (inactive).

On to `CNC(=O)c1c(NC(NC(=O)c2ccco2)C(=O)c2ccc(Cl)cc2)sc2c1CCCC2` (stereo not drawn), for which the inhibition was 1.81% (inactive).

As for `COc1ccc(CCNC(=O)COC(=O)C2CCCCC2)cc1`, the inhibition was -2.54% (inactive).

Regarding `CCSc1nc2c(c(=O)[nH]1)C(c1cccnc1)C(C(=O)OC(C)C)=C(C)N2` (stereo not drawn), the inhibition is 4.8% (inactive).

Regarding `CCc1ccccc1NC(=O)CSc1nnc(-c2ccncc2)o1`, the inhibition was -3.59% (inactive).

Turning to `O=C(NCc1cccc(Cl)c1)C1CCN(c2nnc(N3CCCC3=O)s2)CC1`, the inhibition is -5.47% (inactive).

Regarding `CC(C)Nc1nc(N(c2ccccc2)c2ccccc2)nc(-n2ccnc2)n1`, the inhibition was -0.83% (inactive).

Consider `Cc1ccc2oc(=O)c3cnn(CC(=O)N(Cc4ccco4)C4CCCCC4)c3c2c1`, for which the inhibition was 42.9% (active).

On to `CCCCC(O)(CCCC)C(=O)NN(C(=O)CCl)c1ccccc1`, for which the inhibition is 18.1% (active).

Consider `CCOc1cc(C2/C(=C(/O)c3ccc(S(=O)(=O)N4CCCCC4)cc3)C(=O)C(=O)N2CCOC)ccc1O` (stereo not drawn), for which the inhibition is 2.14% (inactive).

`CCOc1ccc(CN2CCN(Cc3ccc(C)o3)CC2CCO)cc1` (stereo not drawn): the inhibition is -3.26% (inactive).

Take `COc1ccc(Cl)cc1NC(=O)COC(=O)C(CC(C)C)N1C(=O)C2CC=CCC2C1=O` (stereo not drawn): the inhibition was 39.5% (active).

`COC(=O)C1(CCSC)NC(c2ccc(OC)cc2OC)C2C(=O)N(c3cccc(C(C)=O)c3)C(=O)C21` (stereo not drawn): the inhibition is -14.2% (inactive).

Regarding `O=C(Cn1nc([N+](=O)[O-])nc1Br)NC1CCCCC1`, the inhibition is 56.3% (active).

With `COc1ccc(C(C)NC(=O)C23CC4CC(CC(C4)C2)C3)cc1` (stereo not drawn), the inhibition is -3.76% (inactive).

In the case of `CCn1cnc2scc(-c3ccc(C)c(C)c3)c2c1=O`, the inhibition is 0.4% (inactive).

For `COC(=O)c1ccc(NC(=O)CSc2nnc(Cc3cccn3C)n2-c2ccc(F)cc2)cc1`, the inhibition was 6.5% (inactive).

With `O=C(c1ccc(-c2ccccc2)cc1)C1CCCN(C(=O)c2cncs2)C1` (stereo not drawn), the inhibition is 0.67% (inactive).

As to `CN(C)C(CNC(=O)c1cccc(C#N)c1)c1ccco1` (stereo not drawn), the inhibition was 22.2% (active).

As to `CCOC(=O)Cc1ncccc1C(=O)Nc1ccc(OC(F)(F)F)cc1`, the inhibition is 2.95% (inactive).

Take `Cc1ccc(Cl)c(NC(=O)CN2CCN(C=O)CC2)c1`: the inhibition was -5.16% (inactive).

In the case of `CCC(C)NC(=O)c1cc(Cl)ccc1OC` (stereo not drawn), the inhibition is 0.5% (inactive).

Take `Cc1cccc(NC(=O)CSc2nnc(CCNC(=O)OC(C)(C)C)o2)c1C`: the inhibition was -2.25% (inactive).

With `COCc1cc(C)nc(SCC(=O)Nc2cccc(C)c2)c1C#N`, the inhibition was -0.64% (inactive).

`Cc1ccccc1NC(=O)c1ccc(COc2ccc3c(C)cc(=O)oc3c2)cc1`: the inhibition was 1.96% (inactive).

With `CC(C)N(C(=O)c1ccc(-c2ccccc2F)cc1)C(C)C`, the inhibition was -3.72% (inactive).

On to `CC(=O)NN1C(=O)c2ccccc2NC1c1ccccc1` (stereo not drawn), for which the inhibition was 0.11% (inactive).

With `Cc1ccc(NC(=S)N(CCCN2CCC(C)CC2)Cc2ccco2)cc1`, the inhibition is -0.39% (inactive).

For the compound `COc1ccc(/C=N/NC(=O)C(C)N(c2ccc(OC)cc2)S(C)(=O)=O)cc1` (stereo not drawn), the inhibition was -4.5% (inactive).

Regarding `CN(c1ccccc1)S(=O)(=O)c1ccc2[nH]c(=O)[nH]c2c1`, the inhibition was -6.38% (inactive).

Take `O=C(Nc1nnc(SCc2c(Cl)cccc2Cl)s1)C1CCCO1` (stereo not drawn): the inhibition was 4.51% (inactive).

Regarding `O=C(Cc1ccccc1)n1nc(-c2ccccc2)nc1NCc1ccco1`, the inhibition is 51.2% (active).

On to `CC(N=Cc1nc(-c2ccccc2)oc1O)c1ccccc1` (stereo not drawn), for which the inhibition is 1.73% (inactive).

With `NC(=O)c1ccsc1NC(=O)COC(=O)Cc1n[nH]c(=O)c2ccccc12`, the inhibition was 2.85% (inactive).

Take `COCCn1c(N)c(N(Cc2ccccc2)C(=O)C2CCCCC2)c(=O)[nH]c1=O`: the inhibition is 3.45% (inactive).

On to `CC(OC(=O)CCC(=O)c1ccccc1)C(=O)Nc1ccc(F)cc1` (stereo not drawn), for which the inhibition was -70.5% (inactive).

For the compound `OCCNc1nc(Nc2ccc(Cl)c(Cl)c2)nc2ccccc12`, the inhibition was 2.53% (inactive).

`COc1cc(C(=O)N2CCN(C3CCC(C)CC3)CC2)cc(OC)c1OC` (stereo not drawn): the inhibition is 1.26% (inactive).

Turning to `C[C@H](NC(=O)OC(C)(C)C)c1nnc(SCC(=O)Nc2ccc(Br)cc2)o1`, the inhibition is 9.5% (inactive).

Take `C=CCn1c(SCc2csc(C)n2)nc2scc(-c3ccc(C)o3)c2c1=O`: the inhibition was 1.45% (inactive).

With `Cc1ccc(NC(=S)N(Cc2ccco2)C(C)c2cccs2)cc1` (stereo not drawn), the inhibition was 22.4% (active).

With `O=C(COc1ccccc1)Nc1cc2c3c(c1)CC(=O)N3CCC2`, the inhibition was -2.44% (inactive).

With `COc1ccc(Cl)cc1C(=O)NCC#N`, the inhibition is 21% (active).

On to `O=C(NCCC1CCCCN1S(=O)(=O)c1cccs1)C(=O)Nc1ccc(F)cc1F` (stereo not drawn), for which the inhibition is 2.68% (inactive).

On to `CC(OC(=O)CNC(=O)c1ccc(Cl)c([N+](=O)[O-])c1)C(=O)NCc1ccco1` (stereo not drawn), for which the inhibition was -10.4% (inactive).

As for `COc1cc(OC)c(C2=NOC(C(=O)Nc3c(C)n(C)n(-c4ccccc4)c3=O)C2)cc1Cl` (stereo not drawn), the inhibition was 4.46% (inactive).
